A short description of assay [1]: yeast TOR pathway RPL19A-GFP modulators, primary screen, cell-based, S. cerevisiae, multiplex flow cytometry (AID 1862; in the data active = percent of DMSO control GFP below about 86%;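 note: lower values mimic rapamycin by blocking the RPL19A rise seen in DMSO cells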). Particulars: S. cerevisiae RPL19A-GFP strain, flow cytometry fluorescence, 3 h; at 10 µM; stronger effect = lower value.
The nature of assay [2]: modulators of MEP2-GFP levels in yeast, primary screen, S. cerevisiae, multiplex flow cytometry (AID 1867).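 Note: median GFP channel fluorescence of barcode-gated MEP2-GFP cells measured by flow cytometry.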 Particulars: S. cerevisiae MEP2-GFP strain, 3 h, at 10 µM, stronger effect = higher value, 100% means same as DMSO wells. On the technique in general: Flow cytometry measures light scatter and fluorescence of single cells or particles in a stream.
The nature of assay [3]: modulators of CIT2-GFP expression in yeast, primary screen, S. cerevisiae, GFP fusion, multiplex flow cytometry (AID 1870;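 active = percent response above a set limit, the screen-wide mean plus 3 SD, cut at about 130% in these data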;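 note: barcoded CIT2-GFP strain pooled with four other GFP strains with rapamycin as positive control; median GFP fluorescence per well over plate mean of DMSO wells so 100% = DMSO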). Particulars: 3 h, at 10 µM, stronger effect = higher value.
Assay [4] can be described thus: modulators of LAP4-GFP expression in yeast, primary screen, S. cerevisiae, multiplex flow cytometry (AID 1873;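 active = GFP signal, as percent of the solvent control, above the screen mean plus 3 SD, about 149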). The settings on record: 3 h, at 10 µM, stronger effect = higher value.
Assay [5] is described as follows: modulators of AGP1-GFP expression in yeast TOR pathway, primary screen, cell-based, multiplex flow cytometry, S. cerevisiae (AID 1887;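 active = GFP signal above the screen-wide mean plus 3 SD, that is over about 124.5% of the solvent control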;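 note: AGP1-GFP fusion strain of S. cerevisiae within a five-strain barcoded multiplex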). The settings on record: 3 h, at 10 µM, stronger effect = higher value.
Assay [6] is described as follows: inhibitors of CD8+ T cell-vesicle binding, pilot screen, LFA-1/ICAM-1 modulator project, MLPCN validation set, flow cytometry (AID 2523;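 active = response below a set limit, under 55% cells CD8-positive and vesicle-bound, and CD8 cells' 90th-percentile brightness under 279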;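 for vesicle binding response: mean PE anti-B7-1 fluorescence of CD8+ cells relative to row control; 100% = QL9-loaded vesicles with DMSO vehicle in the same plate row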). Particulars: 2C mouse CD8+ T cells, at 7 µM, stronger effect = lower value; double positive events: measured here: CD8+/vesicle+ event percentage.
Assay [7] has as its target Integrin beta-1 (Homo sapiens) + Integrin alpha-4 (Homo sapiens) (UniProt P13612+P05556). The assay is described as follows: inhibition of HUTS-21 binding to VLA-4, pilot screen, VLA-4 allosteric modulator project, U937 cells, HUTS-21 mAb, flow cytometry, validation set (AID 2674;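 active = inhibition above 50%, about 3 SD of the validation set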;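 note: antibody binding induced by the VLA-4 ligand LDV present at three times its Kd; 0% = LDV ligand with antibody and no compound and 100% = antibody without LDV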). Particulars: HUTS-21 LIBS mAb binding, at 6.7 µM, stronger effect = higher value, binding induced by LDV ligand.

Assay [8] in a line: superoxide lowering in aged yeast cells, pilot screen, validation compound set (AID 2706;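 active = superoxide response below 65% of plate, a cut near 3 SD across the whole screen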;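 note: yeast exposed to compound for one week at 30 degrees C before staining; 100% = mean of all compound wells on the same plate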). The settings on record: S. cerevisiae aging, superoxide DHE fluorescence; at 10 µM; stronger effect = lower value.
Assay [9] deals with Beta-adrenergic receptor kinase 1 (Homo sapiens) (UniProt P25098). The experiment in a line: GRK2 binders displacing RNA aptamer, biochemical, validation, human GRK2, bead flow cytometry (AID 488806;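 active = aptamer binding inhibition above 30%, about 3 SD of noise from non-fluorescent compounds; inactive = inhibition at or below 30%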). Particulars: bead-bound GRK2, FAM-aptamer displacement, at 10 µM, stronger effect = higher value.
For assay [10], the target named is Beta-2 adrenergic receptor (Homo sapiens) (UniProt P07550). The assay is described as follows: beta2AR agonists driving receptor internalization, pilot screen, cell-based, FAP fluorogen, flow cytometry, validation set (AID 504459;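 active = percent response above 42, roughly 3 SD of non-fluorescent test compounds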;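 note: agonist-driven loss of surface beta2AR via internalization measured by FAP dye flow cytometry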). Particulars: Am2.2-beta2AR cells, FAP surface receptor flow cytometry; at 10 µM; stronger effect = higher value.
The target in assay [11] is AP-2 complex subunit beta (Homo sapiens) (UniProt P63010). The assay is described as follows: inhibitors of arrestin peptide binding to AP2, pilot screen, biochemical, validation set, GST-AP2 beads, flow cytometry (AID 504541;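 active = inhibition above 54%, about 3 SD of non-fluorescent compounds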;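 note: AP2 carries R879A mutation and is captured from E. coli lysate; bead-bound FITC arrestin peptide fluorescence measuring arrestin peptide binding to AP2; 0% = DMSO wells and 100% = excess unlabeled arrestin peptide control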). The settings on record: FITC arrestin peptide, at 10 µM, stronger effect = higher value, AP2 beta2 appendage fragment, R879A mutant.
Assay [12] can be described thus: yeast V-ATPase proton transport modulators, S. cerevisiae, pHLuorin, HTS validation (AID 504600; in the data active = response above about 15%;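 note: plate controls were DMSO for no effect and reference compound for full effect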). The settings on record: S. cerevisiae pHLuorin cytosolic pH, at 10 µM, stronger effect = higher value.
In assay [13] the test system is anti-desmoglein-3 scFv antibody binding to human DSG3. The experiment in a line: inhibitors of anti-DSG3 scFv binding to DSG3, pilot screen, biochemical, validation compound set, bead-based, flow cytometry (AID 588368;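 active = binding below the plate cutoff, the plate median minus 3 SD, with a reading above zero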;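 note: signal is the median channel fluorescence of bead-bound GFP antibody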). Particulars: Protein G beads, DSG3-Fc, scFv-GFP binding, at 10 µM, stronger effect = lower value.
The nature of assay [14]: inhibitors of fungal efflux pumps CDR1, CDR2, MDR1, pilot screen, validation compound set, multiplex, phenotypic (AID 588506;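 active = efflux inhibition above 0.42, the validation set average plus 4 SD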;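 note: Nile Red retained in cells so higher fluorescence means more efflux inhibition; 0 = negative control wells and 1 = enniatin B 25 µM full block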). The settings on record: S. cerevisiae pump-expressing triplex, Nile Red efflux flow cytometry; at 10 µM; stronger effect = higher value; the pumps come from Candida albicans.
For assay [15], the target named is ATP-binding cassette sub-family B member 6 (Homo sapiens) (UniProt Q9NP58). The experiment in a line: ABCB6 transporter inhibitors, pilot screen, K562-ABCB6 cells, flow cytometry, validation set (AID 588550;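 active = inhibition above the screen-wide mean plus 3 SD, about 51%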;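 note: 0% = DMSO wells and 100% = benzethonium chloride 70 µM positive control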). Particulars: K562-ABCB6 porphyrin accumulation, 1 h, at 10 µM, stronger effect = higher value.
The nature of assay [16]: promoters of myeloid differentiation in arrested cells, primary screen, cell-based, GFP/MAC1 double positive, flow cytometry, validation set (AID 588685;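 active = differentiation response of at least 50%, scaled between solvent and reference control, from cells with both markers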;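 note: compound exposure lasts four days before antibody staining and flow analysis; 0% = DMSO wells and 100% = 5 µM fulvestrant positive control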). Particulars: ER-HoxA9 marrow cells, stronger effect = higher value, normalized: vehicle 0, fulvestrant 100.

Inconclusive results are not listed. Activity calls are given as the source filed them.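 Rule for the calls, unless noted: active = GFP response, as percent of the DMSO control, above the screen-wide mean plus 3 SD, about 139; inconclusive = no response measured because the compound's own fluorescence interfered; inactive = the rest.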

AP-2 complex subunit beta (Homo sapiens), sequence (P63010 whole entry, looked up, the tested form may be a part, one chain of several): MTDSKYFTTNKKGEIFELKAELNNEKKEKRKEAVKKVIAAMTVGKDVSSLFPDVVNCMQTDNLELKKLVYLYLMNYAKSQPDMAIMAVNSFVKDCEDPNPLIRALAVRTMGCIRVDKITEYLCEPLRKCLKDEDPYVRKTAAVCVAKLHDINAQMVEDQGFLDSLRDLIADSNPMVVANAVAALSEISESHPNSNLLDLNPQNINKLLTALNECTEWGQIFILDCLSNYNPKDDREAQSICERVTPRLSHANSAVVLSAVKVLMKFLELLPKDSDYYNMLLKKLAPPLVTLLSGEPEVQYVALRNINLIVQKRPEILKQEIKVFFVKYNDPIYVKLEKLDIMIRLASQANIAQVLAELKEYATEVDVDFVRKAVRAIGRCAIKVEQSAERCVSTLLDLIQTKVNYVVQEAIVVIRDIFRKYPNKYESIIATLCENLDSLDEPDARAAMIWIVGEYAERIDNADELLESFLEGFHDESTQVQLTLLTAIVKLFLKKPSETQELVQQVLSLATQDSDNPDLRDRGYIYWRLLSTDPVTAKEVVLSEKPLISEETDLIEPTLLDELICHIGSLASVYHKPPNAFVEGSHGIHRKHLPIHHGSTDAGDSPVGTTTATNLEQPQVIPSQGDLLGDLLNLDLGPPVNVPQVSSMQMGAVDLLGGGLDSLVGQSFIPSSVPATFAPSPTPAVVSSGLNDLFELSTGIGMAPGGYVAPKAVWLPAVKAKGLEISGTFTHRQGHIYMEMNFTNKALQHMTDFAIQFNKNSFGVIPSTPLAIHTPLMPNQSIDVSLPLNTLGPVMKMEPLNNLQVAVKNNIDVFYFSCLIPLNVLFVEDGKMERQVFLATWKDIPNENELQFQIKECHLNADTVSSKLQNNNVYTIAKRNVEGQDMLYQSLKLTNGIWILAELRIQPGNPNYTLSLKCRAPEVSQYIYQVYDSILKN
Beta-2 adrenergic receptor (Homo sapiens), sequence (P07550 whole entry, looked up): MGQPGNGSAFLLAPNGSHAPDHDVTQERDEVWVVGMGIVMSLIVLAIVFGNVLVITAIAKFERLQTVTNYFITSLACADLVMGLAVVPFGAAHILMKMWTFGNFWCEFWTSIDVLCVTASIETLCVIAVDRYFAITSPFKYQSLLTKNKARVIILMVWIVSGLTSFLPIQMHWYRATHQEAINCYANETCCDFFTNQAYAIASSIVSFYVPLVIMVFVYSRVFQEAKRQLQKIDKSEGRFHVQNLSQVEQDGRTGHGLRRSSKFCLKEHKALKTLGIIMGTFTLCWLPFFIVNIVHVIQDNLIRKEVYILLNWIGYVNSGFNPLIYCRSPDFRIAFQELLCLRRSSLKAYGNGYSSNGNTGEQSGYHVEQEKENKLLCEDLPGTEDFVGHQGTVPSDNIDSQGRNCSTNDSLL
Integrin beta-1 (Homo sapiens) + Integrin alpha-4 (Homo sapiens), sequence (P05556 whole entry, looked up): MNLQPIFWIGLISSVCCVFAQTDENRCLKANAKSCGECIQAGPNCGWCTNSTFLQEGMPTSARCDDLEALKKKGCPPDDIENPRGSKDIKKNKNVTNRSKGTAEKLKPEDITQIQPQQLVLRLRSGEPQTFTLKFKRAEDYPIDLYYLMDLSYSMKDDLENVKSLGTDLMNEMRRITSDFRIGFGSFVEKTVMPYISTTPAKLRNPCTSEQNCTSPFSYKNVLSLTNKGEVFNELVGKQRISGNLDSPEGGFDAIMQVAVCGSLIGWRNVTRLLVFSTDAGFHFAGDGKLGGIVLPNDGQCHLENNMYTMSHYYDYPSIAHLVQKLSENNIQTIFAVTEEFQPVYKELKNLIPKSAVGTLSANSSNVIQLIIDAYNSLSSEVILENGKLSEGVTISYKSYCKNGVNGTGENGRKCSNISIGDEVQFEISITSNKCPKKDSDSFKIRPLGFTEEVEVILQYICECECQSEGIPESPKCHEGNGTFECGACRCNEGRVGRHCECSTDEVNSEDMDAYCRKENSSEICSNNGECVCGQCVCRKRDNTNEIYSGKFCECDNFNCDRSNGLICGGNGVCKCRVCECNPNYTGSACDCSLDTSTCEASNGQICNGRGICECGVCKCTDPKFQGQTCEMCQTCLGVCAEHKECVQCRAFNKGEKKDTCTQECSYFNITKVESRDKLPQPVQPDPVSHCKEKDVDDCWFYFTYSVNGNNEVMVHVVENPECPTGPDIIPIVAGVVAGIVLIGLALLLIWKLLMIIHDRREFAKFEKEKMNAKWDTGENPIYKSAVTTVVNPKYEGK
Integrin beta-1 (Homo sapiens) + Integrin alpha-4 (Homo sapiens), sequence (P13612 whole entry, looked up): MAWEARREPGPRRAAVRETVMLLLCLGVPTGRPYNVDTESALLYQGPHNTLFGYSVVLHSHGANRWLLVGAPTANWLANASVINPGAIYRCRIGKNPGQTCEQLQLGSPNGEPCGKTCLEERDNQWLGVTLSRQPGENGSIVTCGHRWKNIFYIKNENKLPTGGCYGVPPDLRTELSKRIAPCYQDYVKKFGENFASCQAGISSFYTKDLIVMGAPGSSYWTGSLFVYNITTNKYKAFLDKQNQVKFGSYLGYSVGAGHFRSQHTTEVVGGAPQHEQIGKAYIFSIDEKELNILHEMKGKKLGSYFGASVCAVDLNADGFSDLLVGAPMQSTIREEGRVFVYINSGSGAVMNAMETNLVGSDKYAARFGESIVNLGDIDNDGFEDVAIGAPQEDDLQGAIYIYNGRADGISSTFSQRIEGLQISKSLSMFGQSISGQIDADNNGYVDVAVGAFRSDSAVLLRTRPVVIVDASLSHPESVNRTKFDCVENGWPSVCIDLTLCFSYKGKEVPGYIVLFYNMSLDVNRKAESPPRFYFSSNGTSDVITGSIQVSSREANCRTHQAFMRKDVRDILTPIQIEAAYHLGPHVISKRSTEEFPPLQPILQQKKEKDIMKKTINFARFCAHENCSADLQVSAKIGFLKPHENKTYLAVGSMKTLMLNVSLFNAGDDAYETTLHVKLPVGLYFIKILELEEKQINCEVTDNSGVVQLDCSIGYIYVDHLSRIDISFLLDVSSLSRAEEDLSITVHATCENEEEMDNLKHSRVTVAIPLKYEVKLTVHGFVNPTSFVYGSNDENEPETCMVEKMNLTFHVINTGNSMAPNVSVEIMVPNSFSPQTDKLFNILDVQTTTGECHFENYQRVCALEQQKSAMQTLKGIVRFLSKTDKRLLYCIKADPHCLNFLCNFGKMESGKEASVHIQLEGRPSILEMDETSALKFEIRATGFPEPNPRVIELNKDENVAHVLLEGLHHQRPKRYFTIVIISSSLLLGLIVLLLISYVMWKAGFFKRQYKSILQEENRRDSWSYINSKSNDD
ATP-binding cassette sub-family B member 6 (Homo sapiens), sequence (Q9NP58 whole entry, looked up): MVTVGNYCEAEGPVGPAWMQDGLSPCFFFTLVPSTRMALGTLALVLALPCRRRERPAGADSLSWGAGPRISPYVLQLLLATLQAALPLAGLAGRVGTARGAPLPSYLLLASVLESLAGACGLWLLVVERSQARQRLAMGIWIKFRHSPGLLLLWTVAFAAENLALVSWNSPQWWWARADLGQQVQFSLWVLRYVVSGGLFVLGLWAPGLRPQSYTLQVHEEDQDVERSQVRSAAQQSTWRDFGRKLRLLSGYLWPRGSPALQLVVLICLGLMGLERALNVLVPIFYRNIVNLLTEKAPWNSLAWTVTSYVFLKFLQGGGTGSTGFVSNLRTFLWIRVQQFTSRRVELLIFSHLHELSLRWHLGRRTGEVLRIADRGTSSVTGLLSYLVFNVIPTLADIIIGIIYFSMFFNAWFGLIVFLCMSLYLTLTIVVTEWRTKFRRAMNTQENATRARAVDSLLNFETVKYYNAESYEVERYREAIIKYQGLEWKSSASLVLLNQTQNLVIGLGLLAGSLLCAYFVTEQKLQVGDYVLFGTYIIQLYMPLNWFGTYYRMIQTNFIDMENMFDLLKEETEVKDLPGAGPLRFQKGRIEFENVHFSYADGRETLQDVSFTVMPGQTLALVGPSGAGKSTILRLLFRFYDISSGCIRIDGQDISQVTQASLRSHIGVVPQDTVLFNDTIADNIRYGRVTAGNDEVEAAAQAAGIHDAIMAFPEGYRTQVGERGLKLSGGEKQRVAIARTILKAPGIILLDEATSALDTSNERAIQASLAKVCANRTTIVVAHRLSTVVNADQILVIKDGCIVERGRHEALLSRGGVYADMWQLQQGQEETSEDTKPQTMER
Beta-adrenergic receptor kinase 1 (Homo sapiens), sequence (P25098 whole entry, looked up): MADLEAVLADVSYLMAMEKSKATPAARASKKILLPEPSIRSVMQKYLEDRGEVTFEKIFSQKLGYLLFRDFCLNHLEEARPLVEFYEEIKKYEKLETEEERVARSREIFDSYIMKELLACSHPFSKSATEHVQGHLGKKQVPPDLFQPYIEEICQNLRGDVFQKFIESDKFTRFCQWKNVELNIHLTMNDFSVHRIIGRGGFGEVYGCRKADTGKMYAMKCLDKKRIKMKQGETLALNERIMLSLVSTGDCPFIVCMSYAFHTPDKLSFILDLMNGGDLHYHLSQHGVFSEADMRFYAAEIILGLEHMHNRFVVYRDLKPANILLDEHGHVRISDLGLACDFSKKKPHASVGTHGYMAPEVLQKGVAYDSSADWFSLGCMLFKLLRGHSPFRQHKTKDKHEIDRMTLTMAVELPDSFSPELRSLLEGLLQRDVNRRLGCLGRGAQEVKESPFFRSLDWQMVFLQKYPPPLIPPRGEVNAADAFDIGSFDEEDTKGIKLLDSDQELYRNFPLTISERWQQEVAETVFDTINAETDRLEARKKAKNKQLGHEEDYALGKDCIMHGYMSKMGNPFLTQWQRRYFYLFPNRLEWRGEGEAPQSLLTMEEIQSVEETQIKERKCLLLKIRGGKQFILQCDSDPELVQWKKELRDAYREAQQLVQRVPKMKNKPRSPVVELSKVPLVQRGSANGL

As for `O=C(O)c1ccc(OCCn2ccnc2)cc1`, the percent of DMSO control GFP in assay [1] is 103% (inactive). For the same molecule, the values for the GFP response vs DMSO in assay [2] and in assay [4] were 95.6% (inactive) and 93.7% (inactive), respectively. Besides, the percent response of DMSO control in [3] is 106% (inactive). In addition, in assay [5], the GFP response, % of DMSO is 112% (inactive). For the same molecule, in [6], the double positive events stood at 66.1%. Also, the vesicle binding response in assay [6] was 173% (inactive). The inhibition (as a rule, the relative decrease from the control value, in per cent) was 9.63% (inactive) in assay [7], -0.39% (inactive) in assay [11] and 16% (inactive) in assay [15]. Further, in assay [8], the superoxide response (% of plate) is 91.6% (inactive). In addition, the aptamer binding inhibition in [9] is -2% (inactive). Moreover, the response was -0.04% (inactive) in assay [10] and 2.25% (inactive) in assay [12]. For the same molecule, the binding (% of control) in [13] was 101% (inactive). The efflux inhibition (fraction of control) in assay [14] is 0.36 (inactive). In addition, in [16], the differentiation response was 2.74% (inactive).
Turning to `O=C(O)CCCN1C(=O)NC2NC(=O)NC21` (stereo not drawn), in assay [1], the percent of DMSO control GFP was 103% (inactive). Moreover, the GFP response vs DMSO in assay [2] is 114% (inactive); in assay [4] it was 86.1% (inactive). Moreover, in assay [3], the percent response of DMSO control is 101% (inactive). Besides, the GFP response, % of DMSO in assay [5] was 97.5% (inactive). The double positive events in assay [6] was 64.9%. For the same molecule, the vesicle binding response in assay [6] is 914% (inactive). Moreover, the inhibition in assay [7] is -1.49% (inactive); in [11], 35.1% (inactive); in assay [15], 25% (inactive). For the same molecule, the superoxide response (% of plate) in assay [8] is 106% (inactive). In addition, the aptamer binding inhibition in [9] was 3% (inactive). In addition, the values for the response in [10] and in assay [12] were 0.46% (inactive) and -1.41% (inactive), respectively. The binding (% of control) in [13] is 98.4% (inactive). Further, the efflux inhibition (fraction of control) in [14] is -0.04 (inactive). Also, in assay [16], the differentiation response was 33.5% (inactive).
With `O=C(O)/C=C/c1cnc[nH]1`, the percent of DMSO control GFP in [1] was 104% (inactive). Further, the GFP response vs DMSO was 108% (inactive) in [2] and 101% (inactive) in [4]. Further, in assay [3], the percent response of DMSO control was 106% (inactive). Further, the GFP response, % of DMSO in assay [5] was 112% (inactive). In assay [6], the double positive events is 59.9%. Moreover, in assay [6], the vesicle binding response is 93.5% (inactive). The inhibition is 2.93% (inactive) in assay [7], -0.6% (inactive) in [11] and 10% (inactive) in assay [15]. In addition, the superoxide response (% of plate) in [8] was 98.6% (inactive). In [9], the aptamer binding inhibition was -2% (inactive). Further, the response in assay [10] was -4.55% (inactive); in [12] it was -0.43% (inactive). Moreover, the binding (% of control) in [13] was 103% (inactive). The efflux inhibition (fraction of control) in assay [14] is 0.755 (active). In [16], the differentiation response was -13.3% (inactive).
On to `CCCC(=O)Nc1ncnc2c1ncn2[C@@H]1O[C@@H]2COP(=O)(O)O[C@H]2[C@H]1OC(=O)CCC`, for which the percent of DMSO control GFP in assay [1] is 97.7% (inactive). In addition, the GFP response vs DMSO in assay [2] is 130% (inactive); in [4], 96.3% (inactive). Further, in assay [3], the percent response of DMSO control was 97.9% (inactive). Moreover, the GFP response, % of DMSO in assay [5] is 94.7% (inactive). Besides, in [6], the double positive events was 61%. Moreover, the vesicle binding response in assay [6] is 131% (inactive). The inhibition in [7] was 4.52% (inactive); in [11], -3.95% (inactive); in assay [15], 7% (inactive). In addition, the superoxide response (% of plate) in [8] was 96.8% (inactive). Besides, the aptamer binding inhibition in [9] is 3% (inactive). Moreover, the response in [10] was -6.04% (inactive); in assay [12], 1.56% (inactive). Moreover, in [13], the binding (% of control) is 98.3% (inactive). The efflux inhibition (fraction of control) in [14] is -0.06 (inactive). Moreover, in assay [16], the differentiation response is 5.73% (inactive).

The values are drawn from PubChem BioAssay.
